The test system of the experiment is VDR:RXRa (NR concentration 270 nM, RXRa partner concentration 90 nM). Put plainly: PBM binding z-score (relative to random genomic background probes); higher = stronger binding; sequences stand for … in GC…GCGATTGACAGCGTAGAATGAAGG
The method, then:
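Protein-binding microarray (Agilent 4x180K custom design, double-stranded 60-nt probes: 5' GC cap, 34-nt variable region, 24-nt constant primer region; full probe sequence given). Purified or IVT nuclear receptor:RXRα heterodimers (3:1 NR:RXRα, mostly 270:90 nM) or homodimers were incubated for 1 h in PBS with 2% milk and no ligand, then detected with Alexa488 antibodies. Fluorescence from o1-orientation probes (~5 replicates averaged) was converted to z-scores against 500 random hg19 background probes. Variable regions are seed direct-repeat (DR0–DR5) sites, all their single-nucleotide variants and half-site ablations.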
AGAATGAGGTTAAGATCTGGGAAACAGAATACAT gave a PBM binding z-score of 1.13.

Sequence GGAACGAGGGCATTCGCGTTGATAGCATGGCGAT returned a PBM binding z-score of 1.53.

Turning to CAAACTAGGTCACGGTCAAAGTCGGTTTGTGCCA, the PBM binding z-score was determined as 3.33. In the case of CTCAAAAGGTCGGTTGAGGTGAGTATACGGATAA, the PBM binding z-score was determined as 2.54.

Regarding ACAGAGAGGTGAGTGAAGGTAACTCAGCTGGACG, the PBM binding z-score turned out to be 0.13.

With TGAATGAGGTTAAAGATGAGGGAACGTGGCGTCG, the PBM binding z-score was 1.48. Under ACTTACGGGTCAACGAGGTGATAGCACGCGTATA stands 6.61; under AGAACGATGGCAATGAGTTGATAGCACGGGTGGC, 0.528; under GGAACTAGGGCAAGTTGATAGCAGAGTTTGATGG, -0.183. In the case of TCTAGTTGGTCAAAGATCACACACTCGAAATGCG, the PBM binding z-score came to 1.29.

AGAACGAGAGCAATGAGTTGATAGCACGGGTGGC registered a PBM binding z-score of 1.96. Under AATACAGGGTCTCTAGGCCAGAGTAGGTACGAAT stands -0.299; under TCTGCTAGGGCAACGATGGTCAGCTAATCTGCTA, -0.552; under CCTAATTGGTCAAGGTCACACACGCTATAGGTAC, 4.03. As to ATATGTAGGTTACATCCGGATCATTCAGGCTATG, the PBM binding z-score stood at 0.945. CCTGCTAGGTAAATGGTCAGCTAAAGCAGCTCGC came in with a PBM binding z-score of -0.541.

On to CCAGACAGGTGAGAAGGTAACTCGGCCTCGATTA, for which the PBM binding z-score is -0.138. Consider AGATTGAGGTTATTAAGATCAGGGAATTGCGGTC, for which the PBM binding z-score amounted to 2.28.

In the case of ATATGTAGGTTACATCCGGGTCATACAGGCTATG, the PBM binding z-score came to 4.02. On to AGTCAAAGTTCAGGACAAGGTAACGTAAAGCACG, for which the PBM binding z-score is 2.55. As to ATATGTAGGTTAGCTGGGGTCATTTAGACTAGGC, the PBM binding z-score worked out at 5.97. The sequence TAGCCTAGGTCATGCGGGCCAGTGTAGTGTCGGC returned a PBM binding z-score of 2.74. The sequence CCGAGTAGGTTTTGGGGCATTCAGGCAACGGTGA came in with a PBM binding z-score of -0.239. Under CGTCCAAGGTCATTGCTAGGTCAGTGAAAGCATT stands 5.53; under GCTAGTTGGTCAGTAGAAGGTCACACACCGGTCG, 2.65. In the case of GCTATTAGTTGAATGGGCAACCGAATGATTCTCG, the PBM binding z-score is -0.287. The result for TCGAGTATGTTAGGGGCATTCAGAATGGCGTCGA reads 0.88; that for GATACAGGTTCAGCTAGAGGCCAGAGTATGGAAA, 2.28; that for CCTATTGGGCCAAGGTCATTGATCAGTCAAAGCA, 3.29. Turning to CCTGCTAGGTCATGGACAGCTAATCTACAGTATG, the PBM binding z-score was 1.56. The result for AGAATGAGGTTATACGTAGATCAGGGAGGAAAGT reads 1.33.

In turn, AGAATGAGGTTACCAAAGATCATGGAAACGCTTG yielded a PBM binding z-score of 1.79. On to GCTATTAGTTAAAAGGGCAACCGAATGATTCTCG, for which the PBM binding z-score was found to be 0.193. As to TGTGAAAGTTCAAAGGTAACGTAAGTATCCACAC, the PBM binding z-score came out at 4.88. In turn, CCAGACAGGTGAGAAGGTAACTCATCCTCGATTA gave a PBM binding z-score of 0.198. Under TCTAGTTGGTCACGGAGGTCACATACGACGGGTA stands 5.92; under ATATGTAGGTTATCGGGCCATTCAGTTTGCGCAT, 1.14; under CCTACTGGGCCTTTCAGAGGTCATTGATCATATG, 3.36. ATCTCTAGGTAAAGATAGGTCAGTGAATGCAAAT returned a PBM binding z-score of 1.13. The sequence TCTCGGAGGACACGGAGGTCAGAGCTTTCCAGAG came in with a PBM binding z-score of 3.39.

(Values after the supplement of paper PMC6555819.)
